# Source: PubChem (National Center for Advancing Translational Sciences (NCATS))
# PLK1 PBD block: inhibitors of human PLK1 polo-box domain binding; Plk1 PBD binding of FITC phosphopeptide, fluorescence polarization; Potency, µM, without a hit: max response, negative = inhibition, usual class: inhibitors; AID 720504; P53350; 360,000 tested, 2.8% active; note: series mostly up to about 57 µM; % is set by controls: 0 for no effect and ±100 for the full control effect; nearly all actives have a fitted effect of over 65% in size
# G9a inh: inhibitors of human histone lysine methyltransferase G9a; Q96KQ7; G9a H3K9 monomethylation, AlphaScreen, 2 h; Potency, µM (highest dose often 102 µM), inactives show at the highest dose activity, negative = inhibition, actives largely listed as inhibitors; 350,000 tested, 8.8% active; AID 504332; note: % is set by controls: 0 for no effect and ±100 for the full control effect; nearly all actives have a fitted effect of over 75% in size
# Target sequence (Q96KQ7 913-1193 limits assumed): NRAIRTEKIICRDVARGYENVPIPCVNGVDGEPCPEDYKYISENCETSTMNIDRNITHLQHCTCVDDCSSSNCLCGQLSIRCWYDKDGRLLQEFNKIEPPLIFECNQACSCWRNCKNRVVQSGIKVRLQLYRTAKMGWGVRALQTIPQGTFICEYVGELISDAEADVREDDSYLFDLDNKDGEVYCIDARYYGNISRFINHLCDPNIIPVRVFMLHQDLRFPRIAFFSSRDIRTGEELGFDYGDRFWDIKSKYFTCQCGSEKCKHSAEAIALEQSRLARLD
#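 G9a (20 nM) was preincubated 15 min with compound, then reacted 2 h at room temperature with 500 nM biotin-H3K9 peptide and 20 µM SAM. Monomethyl-H3K9 detected by AlphaScreen using anti-H3K9me1 antibody.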
# JMJD2A Tudor inh: JMJD2A Tudor domain (human) inhibition; O75164; AlphaScreen JMJD2A-Tudor / H3K4me3 peptide binding; Potency, µM (highest dose often 114 µM), without a hit: at the highest dose activity change, negative = inhibition, most hits filed as inhibitors; 390,000 tested, 4.4% active; AID 504339; note: % is set by controls: 0 for no effect and ±100 for the full control effect; nearly all actives have a fitted effect of over 50% in size
# HP1b chromo inh: HP1-beta chromodomain-methylated histone interaction inhibition | P83916 | AlphaScreen HP1-beta / biotin-H3K9me3 peptide binding | Potency, µM (series often up to 114 µM), inactives show top-dose activity change, negative = inhibition, actives largely listed as inhibitors | 390,000 tested, 0.56% active; note: nearly all actives have a fitted effect of over 70% in size
# Target sequence (P83916 whole entry, looked up): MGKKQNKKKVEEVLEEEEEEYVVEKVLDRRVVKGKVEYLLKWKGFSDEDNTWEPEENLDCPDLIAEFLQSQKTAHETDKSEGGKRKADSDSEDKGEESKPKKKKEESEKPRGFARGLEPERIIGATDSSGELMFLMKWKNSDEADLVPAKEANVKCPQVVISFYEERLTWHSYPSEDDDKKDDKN
#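 HP1-beta protein (50 nM final) preincubated 30 min at room temperature with biotinylated H3(1-18)K9me3 peptide (50 nM) in PBS pH 7.4, 0.01% Tween-20, then compound added for 30 min. AlphaScreen streptavidin donor/nickel chelate acceptor beads (10 ug/mL final), 30 min dark, luminescence read.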
# BAZ2B inh: inhibitors of human BAZ2B bromodomain | Potency, µM (highest dose often 114 µM), for the others: at the top dose activity change, negative = inhibition, actives largely listed as inhibitors | AlphaScreen BAZ2B-H3K14Ac peptide displacement | 360,000 tested, 4.4% active | AID 504333; note: % is set by controls: 0 for no effect and ±100 for the full control effect; nearly all actives have a fitted effect of over 60% in size
#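 BAZ2B (50 nM) with biotin-H3(5-23)K14Ac peptide (50 nM) in PBS pH 7.4, 0.01% Tween-20, preformed 30 min, then compound 30 min at room temperature; top concentration 110uM. AlphaScreen streptavidin donor/nickel chelate acceptor beads (10 ug/mL final), 20 min dark, signal read.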
# VDR inhibitor: inhibitors of human vitamin D receptor | AID 504847 | VDR-SRC2-3 peptide fluorescence polarization, 2 h | Potency, µM, without a hit: max response, negative = inhibition, usual class: inhibitors | 400,000 tested, 0.93% active | P11473; note: % is set by controls: 0 for no effect and ±100 for the full control effect
#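 Fluorescence polarization assay of small-molecule disruption of VDR binding to coregulator peptide SRC2-3. Compounds and controls pin-transferred, then read after 2 h incubation at ambient room temperature.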
# * marks the source's active call; other numbers are inactive results; u = inconclusive; x = no result given; [ ] = remark or other dose. Only some compounds are listed: those with a hit (about 11% of all), similar ones and a draw of the others. Calls come from the whole dose curve; as a rule, active = well fitted curve in the direction sought with a large enough effect; inconclusive = small, poorly fitted or top-dose-only effect, or another doubt; inactive = no such curve, though single readings can be large; an effect the other way counts as inactive or inconclusive. Potency is the fitted concentration of half-maximal effect.
SMILES,PLK1 PBD block,G9a inh,JMJD2A Tudor inh,HP1b chromo inh,BAZ2B inh,VDR inhibitor
CCc1ccc(-c2cn3c(n2)SCC3)cc1,u,45µM*,-24%,-1%,u,14%
CCOc1ccc(CNC(=O)c2ccc3c(c2)c(C)c(C)n3Cc2ccccc2)cc1OC,x,u,-32%,17%,-22%,8%
CCC(C)S(=O)(=O)c1oc(-c2ccc(F)cc2)nc1S(=O)(=O)c1ccc(F)cc1 (configuration not stated),x,-3%[59 µM],-7%,49%,-13%,u
CCOc1ccc(N2CC(C(=O)Nc3ccc(S(=O)(=O)N4CCCCC4)cc3)CC2=O)cc1 (configuration not stated),4%,40µM*,-24%,8%,7%,-17%
COCCN1C(=O)C(=O)/C(=C(/O)c2ccc(C)cc2)C1c1ccccn1 (configuration not stated),-13%,50µM*,-35%,9%,-31%,27%
COc1ccc(C(NC(=O)c2cccnc2)c2cc(Cl)c3cccnc3c2O)cc1OC (configuration not stated),-6%,19%[0.501 µM],-22%,57%,u,-1%
COc1ccc(S(N)(=O)=O)cc1N(C)S(=O)(=O)c1ccccc1,27µM*,-30%,u,-7%,-4%,u
COc1ccc(-n2ncc(C(=O)Nc3cccc(C(F)(F)F)c3)c2C2CCN(C(=O)OC(C)(C)C)CC2)cc1,x,u,6%,40%,11%[57.1 µM],17%
COc1ccc(CN(Cc2ccc(C(=O)O)cc2)C(=S)Nc2ccccc2Cl)cc1OC,-2%,-15%,-9%,33%,-16%,14%
O=C(CC1C(=O)NCCN1Cc1c(F)cccc1Cl)NCCCOc1cccnc1 (configuration not stated),-8%,6%[59 µM],-8%,38%,-3%,20%
Cc1ccc(C(=O)c2cc([N+](=O)[O-])ccc2N2CC(C)OC(C)C2)cc1 (configuration not stated),u,8%[59 µM],u,-1%,-32%,89µM*
CCCOc1ccc(N2C(=O)CC(NCCc3ccc(S(N)(=O)=O)cc3)C2=O)cc1 (configuration not stated),-10%,35µM*,-7%,25%,2%,8%
O=c1c(-c2ccc(F)cc2)[n+]([O-])c2ccccc2n1OCc1ccccn1,21µM*,-36%,-20%[11.4 µM],-9%,3%,u
Cc1ccc(OCC(=O)OCc2cc(=O)n3c(C)csc3n2)cc1,x,1%[59 µM],-11%,22%,-15%,-6%
C/C(=N\Nc1ccccc1[N+](=O)[O-])c1ccccc1O,-4%,18µM*,2.8µM*,u,2.5µM*,0%
CC1=NN(C(N)=S)C(=O)C1N=Nc1cccc(C(=O)O)c1 (configuration not stated),u,0.71µM*,4µM*,12%,-22%,14%
CC(C)Cc1cc(C(=O)Nc2sc3c(c2C#N)CCCC3)no1,u,-33%,19%,31%,49%,-22%
O=C(CCCC(=O)NCc1ccc(F)cc1)NCc1ccc(F)cc1,24µM*,21%,-31%,-30%,-13%,14%
Cc1ccc(-c2cn3c(n2)SCC3)cc1,u,-9%,-27%,-23%,u,-5%
CCCCCSc1nnc(-c2cc(Br)ccc2N)c(=O)[nH]1,-23%,45µM*,-9%,39%,2%,13%
CCOc1ccc2[nH]c(=S)[nH]c2c1,-5%,u,45µM*,-9%,-4%,5%
O=C(O)c1ccc(OS(=O)(=O)c2ccc(Cl)s2)cc1,-6%,5%[0.501 µM],-8%,50%,-8%,-23%
CCOc1ccc(Nc2nc(N)nc(CN3CCN(c4ccccc4F)CC3)n2)cc1,-21%,u,u,11%,56µM*,-5%
CCCCCN(C(=O)CCC(=O)OCC(=O)c1c(C)cc(C)cc1C)c1c(N)n(CCCC)c(=O)[nH]c1=O,-1%,-2%[12.7 µM],-1%,18%,8%,4%
COc1cccc(Nc2ncc3nc(C)c(=O)n(CCC#N)c3n2)c1,x,-4%[12.7 µM],x,x,x,2%
SMILES,PLK1 PBD block,G9a inh,JMJD2A Tudor inh,HP1b chromo inh,BAZ2B inh,VDR inhibitor
CC(=O)Nc1ccc(NC(=O)CS(=O)(=O)c2cn(CC(=O)N3CCCC3)c3ccccc23)cc1,-3%,40µM*,-10%,30%,-30%,-10%
O=C1OCc2ccc(NC(=O)c3ccccc3C(=O)O)cc21,-11%,u,-11%,10%,-18%,10%
NS(=O)(=O)c1ccc(Cc2ncc(C(F)(F)F)cc2Cl)s1,1%,u,1%,10%,4%,-8%
CS/C(N)=N/N=C/c1c(O)ccc2ccccc12,-14%,11µM*,-17%[11.4 µM],61%,-18%,-3%
Cc1ccccc1N1C(=O)c2ccccc2N2C(=O)c3ccccc3C12 (configuration not stated),-1%,u,3%,32%,-24%,-5%
Cc1ccc(S(=O)(=O)NN=Cc2c(O)ccc3ccccc23)cc1,-13%,x,x,x,x,x
C/C(=N\Nc1ccc([N+](=O)[O-])cc1[N+](=O)[O-])C(C)(C)C(C(=O)O)C(=O)O,-6%,u,22µM*,-16%,u,2%
COc1ccc(CC(=O)N2CCN(C(=O)c3ccco3)CC2)cc1,-21%,u,-7%,12%,-1%,-2%
CCN(CC)C(=O)NC(c1ccc(C)c(F)c1)C(Cl)(Cl)Cl (configuration not stated),-1%,-10%[59 µM],-2%,52%,0%,-19%
CCOC(=O)c1cnc(-n2nc(C)cc2C)nc1Nc1ccc(C)cc1,-2%,u,-22%,40%,-9%,-24%
Cc1nnc(SCC2=C(C(=O)O)N3C(=O)C(NC(=O)Cn4nc(C(F)F)c(Cl)c4C)C3SC2)s1 (configuration not stated),u,u,u,-1%,u,-26%
C#CCOCCOCCOCCNc1nc(N2CCOCC2)nc(N2CCN(C(=O)Cn3cc(CC(C)O)nn3)CC2)n1 (configuration not stated),-7%,79µM*,-18%,22%,-14%,-8%
Cc1cc(OCCCCn2ccnc2)cc(C)c1Cl,-16%,8.9µM*,u,0%,u,-14%
COc1cccc(Cn2ncc3c4sc(C)cc4n(C)c3c2=O)c1,x,x,-19%,x,x,x
Cc1ccc(S(=O)(=O)N2[C@@H](c3ccc(Cl)cc3)C(C(=O)O)=CC[C@H]2c2ccc(Cl)c(Cl)c2)cc1,u,20%[2.33 µM],-31%,18%,u,u
O=S(=O)(c1cccc(-c2n[nH]c(=S)n2Cc2ccccc2)c1)N1CCOCC1,-10%,x,20µM*,21%,-16%,u
COc1cc(/C=N/NC(N)=O)cc([N+](=O)[O-])c1O,-9%,u,-24%,-17%,u,5%
O=C(CCCc1c[nH]c2ccccc12)NCc1ccc2c(c1)OCO2,-13%,-51%[59 µM],-11%[11.4 µM],31%,-7%,-10%
CN(C)/N=C/c1c(O)ccc2ccccc12,-3%,10µM*,56µM*,u,45µM*,-5%
